Results on 37 molecules are retold here after PubChem BioAssay (Tox21).

The target in the experiment is Beta-2 adrenergic receptor (Homo sapiens) (UniProt P07550). Nature of the experiment: Adrenergic beta2 receptor (ADRB2) small molecule agonists, cell-based qHTS assay (AID 1963593).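 For activation: CHO cells stably overexpressing human ADRB2.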 A digest of the protocol: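 CHO cells stably over-expressing ADRB2 were plated overnight at 37C, then dosed with compounds plus a stimulation mix containing 100uM IBMX and 25uM Ro-20-1724 for 0.5hr at room temperature. cAMP was measured by HTRF competition, 1hr.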
Sequence of Beta-2 adrenergic receptor (Homo sapiens) (P07550 whole entry, looked up): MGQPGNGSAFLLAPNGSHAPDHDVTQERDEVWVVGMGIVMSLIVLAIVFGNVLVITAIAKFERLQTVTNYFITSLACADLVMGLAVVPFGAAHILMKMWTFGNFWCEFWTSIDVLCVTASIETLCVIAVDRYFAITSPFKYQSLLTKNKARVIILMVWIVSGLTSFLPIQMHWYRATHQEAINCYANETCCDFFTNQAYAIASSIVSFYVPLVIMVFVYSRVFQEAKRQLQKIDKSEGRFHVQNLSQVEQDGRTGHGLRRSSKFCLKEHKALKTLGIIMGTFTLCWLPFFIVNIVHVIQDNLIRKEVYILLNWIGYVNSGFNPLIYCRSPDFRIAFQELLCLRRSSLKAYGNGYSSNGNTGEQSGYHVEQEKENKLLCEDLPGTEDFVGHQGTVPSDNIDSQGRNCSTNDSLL
Background: Quantitative high-throughput screening tests each substance at several concentrations.

Results filed as inconclusive are left out. A call without a number means that no potency is given here. Values without a mark were called inactive. Activity calls are given as the source filed them. Calls come from the whole dose curve.
Potency is the fitted concentration of half-maximal effect.

For `CN1COCN(Cc2cnc(Cl)s2)/C1=N\[N+](=O)[O-]`, the Potency entry was “inactive”.

For the molecule `NCC1(CC(=O)O)CCCCC1`, the Potency result is “inactive”.

Take `CCOP(=S)(OCC)Oc1ccc(S(C)=O)cc1` (configuration not stated): the Potency entry was “inactive”.

Turning to `CCOP(=O)(Sc1ccccc1)Sc1ccccc1`, the Potency entry is “inactive”.

As for `CC(C)CP(=S)(S)CC(C)C`, the Potency result was “inactive”.

For the molecule `CCCCCCCCCCCCN(C)C`, the Potency result is “inactive”.

As for `CN1C(=O)CN=C(c2ccccc2)c2cc([N+](=O)[O-])ccc21`, the Potency result was “inactive”.

Turning to `C[C@@H](N)[C@@H](O)c1ccccc1`, the Potency result was “inactive”.

On to `COc1nn(C(=O)NS(=O)(=O)c2ccccc2OC(F)(F)F)c(=O)n1C`, for which the Potency entry was “inactive”.

Turning to `Clc1c(Cl)c(Cl)c(Cl)c(Cl)c1Cl`, the activation was 15.9% [at 8.39 µM].

For the molecule `BrCCCCCCBr`, the Potency result is “inactive”.

Regarding `Cc1cc(C)c(C(=O)P(=O)(C(=O)c2c(C)cc(C)cc2C)c2ccccc2)c(C)c1`, the Potency entry was “inactive”.

For the molecule `CCCCCCCCP(=O)(O)O`, the Potency entry is “inactive”.

Turning to `Cc1cccc(Cc2cnc[nH]2)c1C`, the Potency result was “inactive”.

On to `CC(C)COP(=O)(OCC(C)C)OCC(C)C`, for which the Potency entry was “inactive”.

In the case of `Clc1ccc(C(Cl)(Cl)Cl)cc1Cl`, the Potency result is “inactive”.

In the case of `O=C1CC[C@@]2(O)[C@H]3Cc4ccc(O)c5c4[C@@]2(CCN3CC2CC2)[C@H]1O5`, the Potency entry was “inactive”.

For `c1coc(-c2nc3ccccc3[nH]2)c1`, the Potency entry is “inactive”.

On to `CCCN1CCC[C@@H]2Cc3nc(N)ncc3C[C@H]21`, for which the Potency result was “inactive”.

On to `CCCCCC[N+](=O)[O-]`, for which the Potency entry is “inactive”.

`CC(C)NCC(O)c1ccccc1Cl` (configuration not stated): the Potency was 668 nM (active).

In the case of `NC(=O)CI`, the Potency result is “inactive”.

As for `CC(Cl)CN(C)C` (configuration not stated), the Potency result is “inactive”.

For the molecule `Cn1sc(Cl)cc1=O`, the Potency entry is “inactive”.

As for `CCCN(CC)CC1COC2(CCC(C(C)(C)C)CC2)O1` (configuration not stated), the Potency result is “inactive”.

Regarding `CN=CNc1ccc(C)cc1C`, the Potency result was “inactive”.

As to `COC(=O)c1cc(Oc2ccc(Cl)cc2Cl)ccc1[N+](=O)[O-]`, the Potency result is “inactive”.

For `O=C(NC(=O)c1cc(F)c(F)cc1Cl)Nc1cc(F)ccc1N1CCC(C(=O)O)CC1`, the Potency result is “inactive”.

In the case of `N#CN=C1SCCN1Cc1ccc(Cl)nc1`, the Potency result is “inactive”.

With `O=C(Nc1ccccc1)N(Cc1ccc(Cl)cc1)C1CCCC1`, the Potency result was “inactive”.

As to `ClP(Cl)(Cl)(Cl)Cl`, the Potency entry is “inactive”.

Consider `CC(=O)OC(c1ccccc1)C(Cl)(Cl)Cl` (configuration not stated), for which the Potency result was “inactive”.

On to `C[C@@H]1CC[C@H]2[C@@H](C)C(=O)O[C@@H]3O[C@@]4(C)CC[C@@H]1[C@]32OO4`, for which the Potency entry was “inactive”.

As to `Clc1ccc(CSC(Cn2ccnc2)c2ccc(Cl)cc2Cl)cc1` (configuration not stated), the Potency entry was “inactive”.

Turning to `COc1cccc([C@@]2(O)CCCC[C@@H]2CN(C)C)c1`, the Potency result was “inactive”.

With `Cc1cc(=O)[nH]o1`, the Potency result is “inactive”.

On to `CC1CCCCC1NC(=O)Nc1ccccc1` (configuration not stated), for which the Potency entry is “inactive”.
